Activity calls are given as the source filed them.
Each compound was assayed on XIP peptide (Xip251-270) binding (assay: small-molecule binders of XIP peptide, primary screen, biochemical, small-molecule microarray, fluorescence 635/667 nm, 0.1 µg/mL protein (AID 1182)). Conditions: fluorescent protein binding, 635 nm, higher = more signal, called active from +8 up or from −8 down.

Composite z-score, inactive:
C=CC[C@@]1(C(=O)N2CCCCC2)N=C(c2ccc(OCCCO)cc2)O[C@@H]1c1ccccc1 0.0703
COCCCNC(=O)[C@@H]1c2ccccc2C(=O)N(Cc2ccccc2C(F)(F)F)[C@H]1c1ccc(CO)cc1 0.348
COc1ccc([Si](C)(C)[C@H]2[C@H](CCO)O[C@@]3(C(=O)N(Cc4cccc(N5CCCCC5=O)c4)c4ccccc43)[C@@H]2C)cc1 1.41
O=C1C[C@@](C(=O)NCC(F)(F)F)(c2ccc([N+](=O)[O-])cc2)[C@@H](c2ccc(CO)cc2)N1C1CCCCC1 0.925
COC(=O)[C@@]1(Cc2ccc(OC)cc2)[C@H]2c3cc(C(=O)N(C)C)n(CCc4c[nH]c5ccc(O)cc45)c3C[C@H]2CN1C(=O)c1ccccc1 0.545
CC(C)c1ccc(NN2C(C(O)c3ccco3)C=CC3C(=O)N(c4ccccc4)C(=O)C32)cc1 (stereo unspecified) 0.938
COC(=O)[C@@]1(Cc2ccc(OC)cc2)[C@H]2c3cc(C(=O)N(C)C)n(Cc4nc5ccccc5[nH]4)c3C[C@H]2CN1C(=O)c1ccccc1 0.469
CN1C(=O)[C@@]2(CCS(=O)(=O)c3ccccc3)N=C(c3ccc(OCCCO)cc3)O[C@H]2c2ccccc21 0.489
O=C1O[C@@H](c2ccccc2)[C@@H](c2ccccc2)N2[C@@H](c3ccc(O)cc3)[C@]3(C(=O)Nc4ccccc43)[C@@H](C(=O)Nc3nc4ccccc4s3)[C@H]12 1.03
CC(C)NC(=O)[C@@]1(C)c2ccccc2C(=O)N(C(C)C)[C@H]1c1ccc(CO)cc1 3.06
COC(=O)[C@@]1(Cc2ccccc2)[C@H]2c3cc(C(=O)N4CCCC4)[nH]c3C[C@H]2CN1C(=O)c1ccccc1 0.282
